Experimental data taken from the supplement of paper PMC8728848.
This excerpt belongs to a sample that is enriched for the strongest signals.

Columns and labels:
Experiment in all cases: glycan array binding signal (z-score within array); higher = stronger binding
Conditions in all cases: glycan notation: IUPAC condensed, linker removed; mutation: R186I
[1] = target: Fuc(a1-2)Gal(b1-3)GalNAc(b1-3)Gal
Outline: (§1)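 Arrays were curated from the Consortium for Functional Glycomics database, 3228 in total, and kept only where the protein sequence was available. Binding is expressed as a within-array Z-score. This score was averaged across arrays of the same protein sequence at different concentrations or buffers and across linkers, and negative values can be read as non-binding.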

[2] = target: Fuc(a1-2)Gal(b1-3)GalNAc(b1-3)Gal(a1-4)Gal(b1-4)Glc
Outline: as §1

[3] = target: Fuc(a1-2)Gal(b1-3)GlcNAc(b1-3)[Fuc(a1-3)[Gal(b1-4)]GlcNAc(b1-6)]Gal(b1-4)Glc
Outline: as §1

[4] = target: Fuc(a1-2)Gal(b1-4)GlcNAc(b1-2)Man(a1-3)[Fuc(a1-2)Gal(b1-4)GlcNAc(b1-2)Man(a1-6)]Man(b1-4)GlcNAc(b1-4)GlcNAc
Outline: as §1

[5] = target: Fuc(a1-2)[Gal(a1-3)]Gal(b1-3)GlcNAc(b1-2)Man(a1-3)[Fuc(a1-2)[Gal(a1-3)]Gal(b1-3)GlcNAc(b1-2)Man(a1-6)]Man(b1-4)GlcNAc(b1-4)GlcNAc
Outline: as §1

[6] = target: Fuc(a1-2)[Gal(a1-3)]Gal(b1-4)GlcNAc(b1-2)Man(a1-3)[Fuc(a1-2)[Gal(a1-3)]Gal(b1-4)GlcNAc(b1-2)Man(a1-6)]Man(b1-4)GlcNAc(b1-4)GlcNAc
Outline: as §1

[7] = target: Fuc(a1-2)[GalNAc(a1-3)]Gal(b1-3)GlcNAc(b1-2)Man(a1-3)[Fuc(a1-2)[GalNAc(a1-3)]Gal(b1-3)GlcNAc(b1-2)Man(a1-6)]Man(b1-4)GlcNAc(b1-4)GlcNAc
Outline: as §1

[8] = target: Fuc(a1-2)[GalNAc(a1-3)]Gal(b1-4)GlcNAc(b1-2)Man(a1-3)[Fuc(a1-2)[GalNAc(a1-3)]Gal(b1-4)GlcNAc(b1-2)Man(a1-6)]Man(b1-4)GlcNAc(b1-4)GlcNAc
Outline: as §1

[9] = target: Fuc(a1-2)[GalNAc(a1-3)]Gal(b1-4)GlcNAc(b1-3)Gal(b1-4)GlcNAc(b1-3)Gal(b1-4)GlcNAc
Outline: as §1

[10] = target: Fuc(a1-3)[Gal3S(b1-4)]GlcNAc
Outline: as §1

[11] = target: Fuc(a1-3)[Gal3S(b1-4)]GlcNAc6S
Outline: as §1

Gal(a1-4)Gal(b1-4)GlcNAc = target: Gal(a1-4)Gal(b1-4)GlcNAc
Outline: as §1

[12] = target: Gal(b1-3)Gal(b1-4)GlcNAc(b1-2)Man(a1-3)[Gal(b1-3)Gal(b1-4)GlcNAc(b1-2)Man(a1-6)]Man(b1-4)GlcNAc(b1-4)GlcNAc
Outline: as §1

[13] = target: Gal(b1-3)GalNAc(a1-3)[Fuc(a1-2)]Gal(b1-4)GlcNAc
Outline: as §1

[14] = target: Gal(b1-3)GlcNAc(b1-3)Gal(b1-4)GlcNAc
Outline: as §1

[15] = target: Gal(b1-3)GlcNAc(b1-3)Gal(b1-4)[Fuc(a1-3)]GlcNAc(b1-6)[Gal(b1-3)GlcNAc(b1-3)]Gal(b1-4)Glc
Outline: as §1

[16] = target: Gal(b1-3)GlcNAc(b1-6)Gal(b1-4)GlcNAc
Outline: as §1

[17] = target: Gal(b1-3)[Fuc(a1-4)]GlcNAc(b1-2)Man(a1-3)[Gal(b1-3)[Fuc(a1-4)]GlcNAc(b1-2)Man(a1-6)]Man(b1-4)GlcNAc(b1-4)GlcNAc
Outline: as §1

[18] = target: Gal(b1-3)[GlcNAc(b1-6)]GalNAc
Outline: as §1

[19] = target: Gal(b1-4)GlcNAc(b1-3)Gal(b1-3)GlcNAc
Outline: as §1

[20] = target: Gal(b1-4)GlcNAc(b1-3)[Gal(b1-4)GlcNAc(b1-6)]Gal(b1-4)GlcNAc
Outline: as §1

Gal3S(b1-4)Glc = target: Gal3S(b1-4)Glc
Outline: as §1

[21] = target: Gal3S(b1-4)[Fuc(a1-3)]Glc
Outline: as §1

[22] = target: GalNAc(b1-3)Gal(a1-4)Gal(b1-4)GlcNAc(b1-3)Gal(b1-4)Glc
Outline: as §1

Glc(a1-6)Glc(a1-6)Glc = target: Glc(a1-6)Glc(a1-6)Glc
Outline: as §1

GlcNAc(b1-3)Man = target: GlcNAc(b1-3)Man
Outline: as §1

[23] = target: Man(a1-2)Man(a1-3)[Man(a1-2)Man(a1-6)]Man(a1-6)[Man(a1-2)Man(a1-2)Man(a1-3)]Man
Outline: as §1

Man(a1-6)Man = target: Man(a1-6)Man
Outline: as §1

[24] = target: Neu5Ac(a2-3)Gal(b1-4)GlcNAc(b1-2)Man(a1-3)[GlcNAc(b1-2)Man(b1-4)GlcNAc(b1-2)Man(a1-6)]Man(b1-4)GlcNAc(b1-4)GlcNAc
Outline: as §1

[25] = target: Neu5Ac(a2-3)Gal(b1-4)[Fuc(a1-3)]GlcNAc
Outline: as §1

[26] = target: Neu5Ac(a2-6)Gal(b1-4)GlcNAc(b1-3)Gal(b1-4)GlcNAc(b1-3)Gal(b1-4)GlcNAc
Outline: as §1

[27] = target: Neu5Ac9Ac(a2-6)Gal(b1-4)GlcNAc
Outline: as §1

[28] = target: Neu5Gc(a2-3)Gal(b1-4)GlcNAc
Outline: as §1

[29] = target: Neu5Gc(a2-3)Gal(b1-4)[Fuc(a1-3)]GlcNAc
Outline: as §1

B1: Gal 3 (Homo sapiens), P17931 (protein)
chain: MADNFSLHDALSGSGNPNPQGWPGAWGNQPAGAGGYPGASYPGAYPGQAPPGAYPGQAPPGAYHGAPGAYPGAPAPGVYPGPPSGPGAYPSSGQPSAPGAYPATGPYGAPAGPLIVPYNLPLPGGVVPRMLITILGTVKPNANILDFQRGNDVAFHFNPRFNENNRRVIVCNTKLDNNWGREEIQSVFPFESGKPFKIQVLVEPDHFKVAVNDAHLLQYNHRVKKLNEISKLGISGDIDLTSASYTMI
[1]
  glycan array binding signal (z-score): -0.188
[2]
  glycan array binding signal (z-score): -0.055
[3]
  glycan array binding signal (z-score): -0.187
[4]
  glycan array binding signal (z-score): 2.01
[5]
  glycan array binding signal (z-score): 5.08
[6]
  glycan array binding signal (z-score): 10.8
[7]
  glycan array binding signal (z-score): 3.39
[8]
  glycan array binding signal (z-score): 8.83
[9]
  glycan array binding signal (z-score): -0.113
[10]
  glycan array binding signal (z-score): -0.147
[11]
  glycan array binding signal (z-score): -0.154
Gal(a1-4)Gal(b1-4)GlcNAc
  glycan array binding signal (z-score): -0.127
[12]
  glycan array binding signal (z-score): 11.1
[13]
  glycan array binding signal (z-score): -0.146
[14]
  glycan array binding signal (z-score): -0.166
[15]
  glycan array binding signal (z-score): -0.002
[16]
  glycan array binding signal (z-score): -0.173
[17]
  glycan array binding signal (z-score): -0.173
[18]
  glycan array binding signal (z-score): -0.128
[19]
  glycan array binding signal (z-score): 0.065
[20]
  glycan array binding signal (z-score): 0.077
Gal3S(b1-4)Glc
  glycan array binding signal (z-score): -0.189
[21]
  glycan array binding signal (z-score): -0.171
[22]
  glycan array binding signal (z-score): 2.69
Glc(a1-6)Glc(a1-6)Glc
  glycan array binding signal (z-score): -0.021
GlcNAc(b1-3)Man
  glycan array binding signal (z-score): -0.189
[23]
  glycan array binding signal (z-score): -0.075
Man(a1-6)Man
  glycan array binding signal (z-score): -0.185
[24]
  glycan array binding signal (z-score): -0.073
[25]
  glycan array binding signal (z-score): -0.164
[26]
  glycan array binding signal (z-score): -0.107
[27]
  glycan array binding signal (z-score): -0.185
[28]
  glycan array binding signal (z-score): -0.157
[29]
  glycan array binding signal (z-score): -0.165
